# Assay results from the supplement of paper PMC12819154, “High-throughput peptide-centric local stability assay extends protein–ligand identification to membrane proteins, tissues and bacteria” (Nature Structural & Molecular Biology, 2025).
# Compound: CN[C@@H]1C[C@H]2O[C@@](C)([C@@H]1OC)n1c3ccccc3c3c4c(c5c6ccccc6n2c5c31)C(=O)NC4 [staurosporine]
# Assay: log2 fold change of tryptic peptide abundance, ligand vs vehicle (limited proteolysis) (log2 ratio); higher = more trypsin-susceptible (destabilized)
# Conditions: ligand concentration: 20 uM; sample: mouse liver crude lysate; replicate design: treated separately
# Sequence of UniProt A2A974 (A2A974 whole entry): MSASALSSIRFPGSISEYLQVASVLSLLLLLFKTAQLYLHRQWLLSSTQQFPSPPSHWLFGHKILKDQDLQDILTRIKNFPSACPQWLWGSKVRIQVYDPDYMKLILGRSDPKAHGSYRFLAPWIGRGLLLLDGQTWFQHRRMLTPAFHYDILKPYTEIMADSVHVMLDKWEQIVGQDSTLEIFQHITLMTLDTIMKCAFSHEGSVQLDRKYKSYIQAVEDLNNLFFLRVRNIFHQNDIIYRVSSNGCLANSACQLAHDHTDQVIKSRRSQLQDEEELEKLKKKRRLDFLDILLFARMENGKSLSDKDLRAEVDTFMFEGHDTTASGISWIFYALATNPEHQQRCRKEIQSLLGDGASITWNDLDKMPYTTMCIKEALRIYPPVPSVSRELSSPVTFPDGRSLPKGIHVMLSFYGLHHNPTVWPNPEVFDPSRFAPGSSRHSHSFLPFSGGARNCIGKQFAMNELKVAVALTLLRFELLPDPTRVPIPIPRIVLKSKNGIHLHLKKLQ
# Sequence of UniProt Q5SW19 (Q5SW19 whole entry): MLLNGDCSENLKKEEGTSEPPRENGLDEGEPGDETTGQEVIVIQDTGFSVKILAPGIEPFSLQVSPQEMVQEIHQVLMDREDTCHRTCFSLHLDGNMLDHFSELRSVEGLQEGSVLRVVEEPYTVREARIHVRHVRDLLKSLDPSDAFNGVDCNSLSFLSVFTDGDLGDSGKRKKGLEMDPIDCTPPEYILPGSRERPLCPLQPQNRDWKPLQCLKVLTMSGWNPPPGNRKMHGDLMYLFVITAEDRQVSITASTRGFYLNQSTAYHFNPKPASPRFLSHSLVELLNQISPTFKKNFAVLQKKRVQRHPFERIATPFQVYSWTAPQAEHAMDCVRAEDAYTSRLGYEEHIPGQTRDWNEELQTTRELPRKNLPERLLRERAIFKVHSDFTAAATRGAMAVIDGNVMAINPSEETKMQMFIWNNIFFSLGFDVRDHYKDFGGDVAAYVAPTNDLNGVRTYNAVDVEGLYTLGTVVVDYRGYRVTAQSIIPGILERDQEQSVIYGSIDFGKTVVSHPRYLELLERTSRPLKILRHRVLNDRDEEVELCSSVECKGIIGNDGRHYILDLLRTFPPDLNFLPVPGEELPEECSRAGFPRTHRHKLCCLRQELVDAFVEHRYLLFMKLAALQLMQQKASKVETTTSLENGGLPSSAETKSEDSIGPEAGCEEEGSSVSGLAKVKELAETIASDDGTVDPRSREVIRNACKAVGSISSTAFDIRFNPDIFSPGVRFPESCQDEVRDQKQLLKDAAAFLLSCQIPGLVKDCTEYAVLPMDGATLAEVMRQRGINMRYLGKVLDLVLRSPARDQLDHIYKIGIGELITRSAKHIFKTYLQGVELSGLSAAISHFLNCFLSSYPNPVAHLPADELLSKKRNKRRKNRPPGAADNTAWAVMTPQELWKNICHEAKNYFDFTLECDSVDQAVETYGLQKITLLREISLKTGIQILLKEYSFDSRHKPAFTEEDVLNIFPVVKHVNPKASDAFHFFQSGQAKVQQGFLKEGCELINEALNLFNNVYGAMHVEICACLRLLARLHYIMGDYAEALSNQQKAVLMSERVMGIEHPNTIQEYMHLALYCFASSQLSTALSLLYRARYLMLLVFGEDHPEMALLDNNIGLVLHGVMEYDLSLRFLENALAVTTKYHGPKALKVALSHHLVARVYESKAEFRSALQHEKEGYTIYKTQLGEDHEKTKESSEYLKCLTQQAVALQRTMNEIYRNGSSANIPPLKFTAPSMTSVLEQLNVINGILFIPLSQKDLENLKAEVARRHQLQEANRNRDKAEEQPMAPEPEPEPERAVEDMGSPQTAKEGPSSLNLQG
# Sequence of UniProt O08605 (O08605 whole entry): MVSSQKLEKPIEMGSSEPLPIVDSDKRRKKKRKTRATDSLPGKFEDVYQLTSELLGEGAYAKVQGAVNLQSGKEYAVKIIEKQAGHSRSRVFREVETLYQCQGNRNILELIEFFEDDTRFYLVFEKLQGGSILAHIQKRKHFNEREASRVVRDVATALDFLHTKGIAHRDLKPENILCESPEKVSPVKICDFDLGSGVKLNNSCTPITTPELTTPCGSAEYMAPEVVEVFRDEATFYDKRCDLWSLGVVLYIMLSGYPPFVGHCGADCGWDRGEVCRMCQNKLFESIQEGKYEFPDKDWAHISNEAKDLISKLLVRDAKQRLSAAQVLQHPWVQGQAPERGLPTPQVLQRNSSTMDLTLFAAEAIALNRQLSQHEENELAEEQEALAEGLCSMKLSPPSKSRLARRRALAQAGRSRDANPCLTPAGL
# Sequence of UniProt P56657 (P56657 whole entry): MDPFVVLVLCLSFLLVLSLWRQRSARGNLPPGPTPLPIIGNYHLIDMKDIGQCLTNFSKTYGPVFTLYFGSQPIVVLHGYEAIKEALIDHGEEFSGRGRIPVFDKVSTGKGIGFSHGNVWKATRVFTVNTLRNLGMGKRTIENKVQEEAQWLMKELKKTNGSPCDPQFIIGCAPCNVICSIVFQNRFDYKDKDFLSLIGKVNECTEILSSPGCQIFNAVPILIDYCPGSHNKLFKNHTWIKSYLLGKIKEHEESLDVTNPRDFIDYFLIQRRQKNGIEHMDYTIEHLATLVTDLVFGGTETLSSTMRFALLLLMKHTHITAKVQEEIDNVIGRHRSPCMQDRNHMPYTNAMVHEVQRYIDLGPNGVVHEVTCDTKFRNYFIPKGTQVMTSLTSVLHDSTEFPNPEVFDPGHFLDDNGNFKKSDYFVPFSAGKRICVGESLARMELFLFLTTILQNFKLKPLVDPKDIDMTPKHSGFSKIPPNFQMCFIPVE
# Sequence of UniProt P47802 (P47802 whole entry): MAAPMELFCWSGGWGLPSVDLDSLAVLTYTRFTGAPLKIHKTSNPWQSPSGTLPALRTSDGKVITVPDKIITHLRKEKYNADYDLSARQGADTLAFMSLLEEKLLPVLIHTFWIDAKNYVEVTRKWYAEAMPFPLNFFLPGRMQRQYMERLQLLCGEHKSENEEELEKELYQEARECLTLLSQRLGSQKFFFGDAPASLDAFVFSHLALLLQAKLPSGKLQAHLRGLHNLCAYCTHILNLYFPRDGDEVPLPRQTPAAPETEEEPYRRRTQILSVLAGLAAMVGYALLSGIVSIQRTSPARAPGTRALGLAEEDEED
# Sequence of UniProt Q9CXI0 (Q9CXI0 whole entry): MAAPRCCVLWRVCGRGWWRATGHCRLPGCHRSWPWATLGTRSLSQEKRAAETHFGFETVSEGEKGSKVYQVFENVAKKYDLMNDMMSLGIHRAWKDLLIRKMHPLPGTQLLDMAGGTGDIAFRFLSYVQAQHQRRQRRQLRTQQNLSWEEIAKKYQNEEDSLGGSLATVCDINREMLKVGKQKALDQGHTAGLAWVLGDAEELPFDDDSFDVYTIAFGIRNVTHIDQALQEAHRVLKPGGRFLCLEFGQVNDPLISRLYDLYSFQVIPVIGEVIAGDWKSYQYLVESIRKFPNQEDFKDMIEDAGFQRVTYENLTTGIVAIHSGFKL
# Sequence of UniProt Q9D826 (Q9D826 whole entry): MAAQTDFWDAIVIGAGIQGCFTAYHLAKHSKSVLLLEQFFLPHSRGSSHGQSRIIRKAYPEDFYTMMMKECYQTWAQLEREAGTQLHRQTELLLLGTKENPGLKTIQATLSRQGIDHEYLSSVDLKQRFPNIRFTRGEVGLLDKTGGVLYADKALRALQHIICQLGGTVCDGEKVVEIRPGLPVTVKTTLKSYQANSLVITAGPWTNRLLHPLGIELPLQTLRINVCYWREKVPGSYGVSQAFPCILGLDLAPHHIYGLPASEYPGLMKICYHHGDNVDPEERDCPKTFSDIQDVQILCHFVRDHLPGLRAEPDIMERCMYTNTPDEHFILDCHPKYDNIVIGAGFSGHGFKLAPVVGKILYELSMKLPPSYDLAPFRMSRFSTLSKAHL
# Sequence of UniProt Q05421 (Q05421 whole entry): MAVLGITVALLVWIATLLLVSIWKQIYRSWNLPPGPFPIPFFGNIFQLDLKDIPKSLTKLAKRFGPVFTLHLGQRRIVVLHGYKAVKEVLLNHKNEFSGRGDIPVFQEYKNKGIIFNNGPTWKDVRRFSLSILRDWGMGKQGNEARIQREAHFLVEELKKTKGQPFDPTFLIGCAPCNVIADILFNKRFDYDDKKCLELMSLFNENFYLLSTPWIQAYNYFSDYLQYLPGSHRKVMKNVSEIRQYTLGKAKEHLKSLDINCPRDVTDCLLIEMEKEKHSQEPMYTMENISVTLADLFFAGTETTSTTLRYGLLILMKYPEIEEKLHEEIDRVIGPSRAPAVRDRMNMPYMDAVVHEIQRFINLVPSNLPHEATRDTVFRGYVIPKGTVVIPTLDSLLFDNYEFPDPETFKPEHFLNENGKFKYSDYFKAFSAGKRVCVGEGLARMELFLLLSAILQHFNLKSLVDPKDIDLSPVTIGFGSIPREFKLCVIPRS
# Sequence of UniProt P11440 (P11440 whole entry, looked up): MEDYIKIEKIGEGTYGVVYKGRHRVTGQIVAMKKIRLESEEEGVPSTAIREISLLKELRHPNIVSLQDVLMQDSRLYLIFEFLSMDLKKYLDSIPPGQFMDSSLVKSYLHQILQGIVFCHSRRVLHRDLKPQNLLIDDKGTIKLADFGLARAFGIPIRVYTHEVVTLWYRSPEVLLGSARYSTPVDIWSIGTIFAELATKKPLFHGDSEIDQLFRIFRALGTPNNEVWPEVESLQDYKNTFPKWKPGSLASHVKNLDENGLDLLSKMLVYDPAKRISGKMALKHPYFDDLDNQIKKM
# Sequence of UniProt Q9JIZ0 (Q9JIZ0 whole entry): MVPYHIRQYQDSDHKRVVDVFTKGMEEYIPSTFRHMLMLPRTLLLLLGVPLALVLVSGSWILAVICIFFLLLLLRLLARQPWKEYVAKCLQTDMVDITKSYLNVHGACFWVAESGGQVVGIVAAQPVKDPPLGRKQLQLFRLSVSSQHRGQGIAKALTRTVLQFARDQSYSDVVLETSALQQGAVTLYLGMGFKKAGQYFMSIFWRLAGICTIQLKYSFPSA
row,Target,log2 fold change
1,"UniProt Q5SW19 (peptide sequence: YLELLER, peptide start residue: 517)",-0.493
2,"UniProt P11440 (peptide sequence: IGEGTYGVVYK, peptide start residue: 10)",-2.03
3,"UniProt A2A974 (peptide sequence: SLSDKDLR, peptide start residue: 303)",0.2
4,"UniProt P47802 (peptide sequence: EKYNADYDLSAR, peptide start residue: 77)",-0.346
5,"UniProt Q9JIZ0 (peptide sequence: LAGICTIQLK, peptide start residue: 207)",0.276
6,"UniProt Q9D826 (peptide sequence: INVCYWR, peptide start residue: 224)",0.236
7,"UniProt P56657 (peptide sequence: NHMPYTNAMVHEVQR, peptide start residue: 343)",-0.322
8,"UniProt Q9CXI0 (peptide sequence: NVTHIDQALQEAHR, peptide start residue: 221)",-0.267
9,"UniProt O08605 (peptide sequence: GLPTPQVLQR, peptide start residue: 341)",1.06
10,"UniProt A2ATU0 (peptide sequence: SSLYSSDIGK, peptide start residue: 380)",0.605
11,"UniProt Q05421 (peptide sequence: FGPVFTLHLGQR, peptide start residue: 64)",0.247
12,"UniProt Q9ET43 (peptide sequence: SRLSAIEIDIPVVSHST, peptide start residue: 228)",-0.532
